Laboratory results reported in the supplement of paper PMC7156485.
Structures can show the parent of a compound that is named as a salt.

What follows are molecules tested on TDF (assay: cell number relative to DMSO (% of DMSO); higher = more cells (less growth inhibition / toxicity)). Conditions: concentration: 10 µM; 24 h.
In short: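 Cell number or H1.0 nuclear intensity appears as percent of the plate control, based on the median of replicates. Measurements came from HCC1569 and TDF cells exposed in triplicate to compounds at 10 µM for 24 h at 37 °C, then imaged in six fields per well at ×10. Positional effects were smoothed out of HCC1569 values.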
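Note: TDF denotes transformed human dermal fibroblasts of mesenchymal origin.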

Compound | cell number
CN1CC(C(=O)NC2(C)OC3(O)C4CCCN4C(=O)C(Cc4ccccc4)N3C2=O)CC2c3cccc4[nH]cc(c34)CC21.CS(=O)(=O)O (centres undefined) [Dihydroergotamine methanesulfonate] | 108
S=C(NC1CCCCC1)N1CCC(c2cnc[nH]2)CC1 [Thioperamide maleate] | 100
CN1CC(NS(=O)(=O)N(C)C)CC2c3cccc4c3c(cn4C)CC21 (centres undefined) [Mesulergine] | 103
O=C1CSC(c2ccccc2Cl)c2cc(Cl)ccc2N1 (centres undefined) | 105
COc1ccc2c(c1OC)C(=O)OC2C1c2cc3c(cc2CCN1C)OCO3 (centres undefined) | 97.5
CC=C1CC(C)C(O)(CO)C(=O)OCC2=CCN3CCC(OC1=O)C23 (centres undefined) [Retrorsine] | 115
C[Se]CC(N)C(=O)O.Cl (centres undefined) [Se-(methyl)selenocysteine hydrochloride] | 90.3
CC(=O)OCC1=CC2C3C(C)(C)C3(OC(=O)Cc3ccccc3)CC(C)C2(O)C2C=C(C)C(=O)C2(O)C1 (centres undefined) [12-Deoxyphorbol 13-phenylacetate 20-acetate] | 74
CCCCCCC(=O)CCCCCCC=CCC(O)C(O)C(N)(CO)C(=O)O (centres undefined) [Myriocin] | 92.4
CNC(=O)Oc1ccc2c(c1)C1(C)CCN(C)C1N2C (single isomer, unassigned; (-)) [(-)-Physostigmine] | 118
CN(C)C(=O)Oc1cccc([N+](C)(C)C)c1.COS(=O)(=O)[O-] | 103
C=CCc1cc(OC)c2c(c1)OCO2 [Myristicin] | 103
COc1ccc(-n2nc(C(F)(F)F)cc2-c2ccc(Cl)cc2)cc1 | 106
C[C@]12CC[C@@H](O)C[C@@H]1CC[C@@H]1[C@@H]2CC[C@]2(C)[C@@H](O)CC[C@@H]12 [5alpha-Androstane-3alpha,17beta-diol] | 104
CN1CC(CNC(=O)OCc2ccccc2)CC2c3cccc4c3c(cn4C)CC21 (centres undefined) [Metergoline] | 105
CC(C)Oc1cccnc1N(C)C1CCN(Cc2ccc(I)cc2)CC1 [RBI-257 maleate] | 98.1
O=[N+]([O-])c1ccc(O[C@@H]2O[C@H](CO)[C@@H](O)[C@H](O)[C@H]2F)c([N+](=O)[O-])c1 [2,4-Dinitrophenyl 2-fluoro-2-deoxy-beta-D-glucopyranoside] | 111
CCN1CC2(COC)CCC(OC)C34C5CC6C(OC)CC7(OCOC7(C(O)C23)C14)C5C6OC (centres undefined) [Delcorine] | 105
CCC(C(=O)O)C1OC(C(C)C(O)C(C)C(=O)C(CC)C2OC3(C=CC(O)C4(CCC(C)(C5CCC(O)(CC)C(C)O5)O4)O3)C(C)CC2C)C(C)CC1C (centres undefined) [Narasin] | 84.4
CC(=O)NCCc1c[nH]c2ccccc12 [N-Acetyltryptamine] | 97.5

Compound | cell number
CC1CCC2C(C)C3C(CC4C5CCC6CC(O)CCC6(C)C5CCC43C)N2C1 (centres undefined) [Demissidine] | 92.2
CN1C2CCC1CC(OC(=O)C(CO)c1ccccc1)C2 (centres undefined) [Hyoscyamine] | 98
Cl.NCC(O)c1cc(O)c(O)cc1F (centres undefined) [6-Fluoronorepinephrine hydrochloride] | 111
CN(C)C(=O)Oc1ccc[n+](C)c1.[Br-] [Pyridostigmine bromide] | 107
CS(=O)(=O)O.Cc1c(C(=O)c2cccc3ccccc23)c2cccc3c2n1C(CN1CCOCC1)CO3 (stereo not drawn) [( R)-(+)-WIN 55,212-2 mesylate] | 53.4
Cl.N[C@@H](CCl)C(=O)O [beta-Chloro-L-alanine hydrochloride] | 97.8
COc1cccc2c1cc([N+](=O)[O-])c1c(C(=O)O)cc3c(c12)OCO3 [Aristolochic acid A] | 110
O=C1CCCC2C3CCCN4CCCC(CN12)C34 (centres undefined) [Matrine] | 94.7
CN1Cc2c(ccc3c2OCO3)C2C(O)Cc3cc4c(cc3C21)OCO4 (single isomer, unassigned; (+)) [(+)-Chelidonine] | 7.56
C[N+]1([O-])C2CC(OC(=O)C(CO)c3ccccc3)CC1C1OC12 (single isomer, unassigned; (-)) [(-)-Scopolamine N-oxide] | 105
CC(C)C1C(=O)OC2CCN3CC=C(COC(=O)C(C)(O)C1(C)O)C23 (centres undefined) [Trichodesmine] | 103
C/C(Nc1ccccc1)=C1\C(=O)NC(Cc2ccccc2)C1=O (centres undefined) [(3E)-3-(1-anilinoethylidene)-5-benzyl-2,4-pyrrolidinedione] | 7.27
NC(=NN=Cc1ccc(-c2cccc([N+](=O)[O-])c2)o1)N[N+](=O)[O-] [ERK Inhibitor III] | 101
CC(=O)C1=C(O)C2C3c4c[nH]c5cccc(c45)CC3C(C)(C)N2C1=O (centres undefined) [Cyclopiazonic acid] | 90.8
CCCN1CCc2cccc3c2C1Cc1ccc(O)c(O)c1-3.Cl (stereo not drawn) [R(-)-Propylnorapomorphine hydrochloride] | 91.8
O=C(Oc1ccc([N+](=O)[O-])cc1)N1CCN(Cc2cccc(Oc3ccccc3)c2)CC1 [4-nitrophenyl 4-(3-phenoxybenzyl)-1-piperazinecarboxylate] | 104
CC(C)C1(NC(=O)C2C=C3c4cccc5[nH]cc(c45)CC3N(C)C2)OC2(O)C3CCCN3C(=O)C(Cc3ccccc3)N2C1=O (centres undefined) [Ergocristine] | 109
Cl.NC(=O)c1ccc(OCC(O)CN2CC=C(c3ccc(F)cc3)CC2)cc1 (centres undefined) | 107
CCCCC(C)C(OC(=O)CC(CC(=O)O)C(=O)O)C(CC(C)CCCCCCC(O)CC(O)C(C)N)OC(=O)CC(CC(=O)O)C(=O)O (centres undefined) [Fumonisin B2] | 102
